Test results from PubChem BioAssay AID2284099 (EPA ToxCast).
Activity calls are given as the source filed them. How the source made its calls: active means hit-call score of the fitted dose curve at least 0.9, where 1 is the maximum; inactive means score below 0.9.

Target: human JAK2 Tyrosine Kinase, JAK2 (gene 3717) (UniProt O60674)
Assay: ERF_FR_ENZ_hJAK2: Eurofins (ERF) Enzymatic Radiometric [Km ATP] KinaseProfiler LeadHunter Assay for human JAK2 Tyrosine Kinase
Protocol: ERF_FR_ENZ_hJAK2 is a biochemical, single-readout assay that uses extracted gene-proteins in a cell-free assay. Measurements were taken 1 hour after chemical dosing in a 96-well plate. See JAK2 Human TK Kinase Enzymatic LANCE Assay [Km ATP], Cerep.ERF_FR_ENZ_hJAK2 is an assay component calculated from the ERF_FR_ENZ_hJAK2 assay. It is designed to measure enzyme activity using a type of enzyme reporter as detected by fluorescence intensity with LANCE technology.Data from the assay component ERF_FR_ENZ_hJAK2 was analyzed at the assay endpoint, ERF_FR_ENZ_hJAK2, in the positive analysis fitting direction relative to DMSO as the negative control and baseline of activity. Using a type of enzyme reporter, loss-of-signal activity can be used to understand changes in enzymatic activity as they relate to gene JAK2. To generalize the intended target to other relatable targets, this assay endpoint is annotated to the kinase intended target family, where the subfamily is non-receptor tyrosine kinase.
JAK2 (h) is incubated with 8 mM MOPS pH 7.0, 0.2 mM EDTA, 100 uM […], 10 mM MgAcetate and [gamma-33P]-ATP (specific activity and concentration as required). The reaction is initiated by the addition of the Mg/ATP mix. After incubation for 40 minutes at room temperature, the reaction is stopped by the addition of phosphoric acid to a concentration of 0.5%. […]

human JAK2 Tyrosine Kinase, JAK2 (gene 3717), sequence (O60674 whole entry, looked up): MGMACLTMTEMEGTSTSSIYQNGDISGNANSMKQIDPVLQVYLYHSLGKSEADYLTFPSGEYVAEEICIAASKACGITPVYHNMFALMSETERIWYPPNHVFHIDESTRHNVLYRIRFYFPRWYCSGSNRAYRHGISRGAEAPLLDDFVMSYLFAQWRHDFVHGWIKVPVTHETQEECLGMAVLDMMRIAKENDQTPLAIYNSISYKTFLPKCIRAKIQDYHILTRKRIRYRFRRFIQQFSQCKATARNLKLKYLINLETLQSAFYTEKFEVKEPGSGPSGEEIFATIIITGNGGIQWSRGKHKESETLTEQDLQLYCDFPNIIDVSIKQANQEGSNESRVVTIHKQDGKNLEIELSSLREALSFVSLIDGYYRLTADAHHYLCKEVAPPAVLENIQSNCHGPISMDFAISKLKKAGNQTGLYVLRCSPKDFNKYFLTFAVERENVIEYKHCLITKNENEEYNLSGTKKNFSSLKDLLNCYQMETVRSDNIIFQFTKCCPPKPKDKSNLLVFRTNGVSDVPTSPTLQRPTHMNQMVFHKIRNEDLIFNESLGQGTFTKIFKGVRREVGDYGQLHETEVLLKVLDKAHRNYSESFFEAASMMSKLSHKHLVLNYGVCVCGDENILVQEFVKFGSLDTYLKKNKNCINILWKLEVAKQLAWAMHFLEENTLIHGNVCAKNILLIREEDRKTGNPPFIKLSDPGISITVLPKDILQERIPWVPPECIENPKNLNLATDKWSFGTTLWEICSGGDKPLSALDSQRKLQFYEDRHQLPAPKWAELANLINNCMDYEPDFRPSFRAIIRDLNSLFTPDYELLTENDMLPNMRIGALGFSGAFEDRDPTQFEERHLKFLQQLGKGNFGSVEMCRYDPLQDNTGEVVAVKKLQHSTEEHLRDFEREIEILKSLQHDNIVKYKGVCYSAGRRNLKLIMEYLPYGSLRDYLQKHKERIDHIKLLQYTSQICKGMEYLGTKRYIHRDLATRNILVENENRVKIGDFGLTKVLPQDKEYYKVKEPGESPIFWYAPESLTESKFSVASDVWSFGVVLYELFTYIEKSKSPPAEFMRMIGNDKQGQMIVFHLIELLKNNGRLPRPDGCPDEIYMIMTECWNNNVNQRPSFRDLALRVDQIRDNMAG

SMILES	AC50
O=C(/C=C/c1ccc(O)cc1)CC(=O)/C=C/c1ccc(O)cc1	2510 nM (active)
